Test systems include HCT-15 colon; HT29 colon; SNB-75 CNS; SNB-19 CNS; U251 CNS; PC-3 prostate; SK-MEL-5 melanoma; UACC-62 melanoma; LOX IMVI melanoma; SK-MEL-28 melanoma; SK-MEL-2 melanoma; EKVX NSCLC; SN12C renal; UO-31 renal; ACHN renal; CAKI-1 renal; CCRF-CEM leukemia; MOLT-4 leukemia; TK-10 renal; A498 renal.
Holding throughout (experiment): NCI-60 one-dose screen, 48 h (100 = growth as untreated, 0 = no growth, -100 = all killed)
Holding throughout (conditions): 10 µM unless noted

Data on eight molecules can be found in PubChem BioAssay (NCI).

About 83,000 compounds went through this panel and 20% of them were active in at least one assay; those are over-represented in the sample as a whole.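 The endpoint reported here, percent growth, reads 100 for growth as untreated, 0 for no net growth and -100 for all cells dead.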 Values without a mark were called inactive. Active and inactive are the calls of the source. The calls were made as follows: active = growth percent below 10; inactive = the rest.

In the case of `COc1cccc(CNCCN2C(=O)c3ccc4c5c(ccc(c35)C2=O)C(=O)N(CCNCc2cccc(OC)c2)C4=O)c1`, the growth was 9.24% (active) with HCT-15 colon; 2.39% (active) in the experiment on HT29 colon; 120% with SNB-75 CNS; 84.2% with SNB-19 CNS; 76.9% in the experiment with U251 CNS; 78.9% with PC-3 prostate. The growth in the experiment on SK-MEL-5 melanoma was 58.8%; with UACC-62 melanoma, 96.8%; with LOX IMVI melanoma, 59.4%; with SK-MEL-28 melanoma it was 120%; in the experiment with SK-MEL-2 melanoma, 90.4%; in the experiment with EKVX NSCLC it was 121%. Further, the growth is 85.7% in the experiment with SN12C renal; 60.5% with UO-31 renal; 76.4% with ACHN renal; 95.5% in the experiment with CAKI-1 renal; -0.889% (active) in the experiment on CCRF-CEM leukemia; 90.4% with MOLT-4 leukemia.
Turning to `C[C@]12C[C@H]1CC[C@]1(C)[C@@H]2CC[C@@]23C[C@H](CC[C@H]21)[C@@](O)(CO)C3`, the growth in the experiment on HCT-15 colon was 88.6%; in the experiment with HT29 colon, 100%; with SNB-75 CNS, 105%; in the experiment on SNB-19 CNS it was 95.4%; with U251 CNS, 103%; with PC-3 prostate it was 88.9%. The growth is 97.7% in the experiment with SK-MEL-5 melanoma; 76.2% with UACC-62 melanoma; 93.6% in the experiment with LOX IMVI melanoma; 105% with SK-MEL-28 melanoma; 104% with SK-MEL-2 melanoma; 74.8% in the experiment with EKVX NSCLC. In addition, the growth with UO-31 renal is 84%; in the experiment on TK-10 renal it was 100%; in the experiment with ACHN renal, 107%; in the experiment with CAKI-1 renal, 85.9%; in the experiment on A498 renal, 92.9%; in the experiment on CCRF-CEM leukemia it was 86.4%. In the experiment with MOLT-4 leukemia, the growth is 96%.
In the case of `COc1ccc2c(c1)OC1=C(C(=O)OC1)C2c1cc(OC)c(OC)c(OC)c1` (stereo not given), the growth in the experiment on HCT-15 colon is 19%; in the experiment with HT29 colon, 6.93% (active); in the experiment with SNB-75 CNS it was 41.1%; in the experiment on SNB-19 CNS it was 33.8%; with U251 CNS, 21.6%; in the experiment with PC-3 prostate it was 28.1%. The growth in the experiment on SK-MEL-5 melanoma is 16.1%; in the experiment with UACC-62 melanoma it was 42.3%; in the experiment with LOX IMVI melanoma, 50.8%; with SK-MEL-28 melanoma, 53.5%; with SK-MEL-2 melanoma, 27.3%; in the experiment with EKVX NSCLC, 50.7%. Moreover, the growth is 51.5% in the experiment with UO-31 renal; 67.4% in the experiment with TK-10 renal; 48.8% in the experiment with ACHN renal; 55.6% with CAKI-1 renal; -1.39% (active) with A498 renal; 13.8% with CCRF-CEM leukemia. Also, the growth in the experiment with MOLT-4 leukemia is 20.4%.
Take `Clc1ccc(C2CC(c3cccc(Nc4ccncc4)c3)=NN2c2ccc(Cl)cc2)cc1` (stereo not given): the growth was -71.6% (active) with HCT-15 colon; -5.47% (active) in the experiment with HT29 colon; 70.7% in the experiment on SNB-75 CNS; 67.8% in the experiment with SNB-19 CNS; -49.7% (active) with U251 CNS; 17% in the experiment with PC-3 prostate. The growth in the experiment on SK-MEL-5 melanoma was 33.8%; with UACC-62 melanoma, 98%; in the experiment on LOX IMVI melanoma, -97.2% (active); with SK-MEL-28 melanoma it was -92.3% (active); in the experiment on SK-MEL-2 melanoma it was 85.8%; in the experiment on EKVX NSCLC, 72.3%. Also, the growth with UO-31 renal was 4.62% (active); with TK-10 renal, 50.5%; with ACHN renal, -66.6% (active); in the experiment on CAKI-1 renal, -59.6% (active); in the experiment on A498 renal, 72.1%; with CCRF-CEM leukemia, 2.88% (active). Besides, the growth in the experiment with MOLT-4 leukemia is -5.2% (active).
Take `CC[N+](CC)(CCCC(C)[N+]1(Cc2ccccc2)C(C)=CC=C1C)Cc1ccccc1` (stereo not given): the growth was 98.5% with HCT-15 colon; 44.1% with HT29 colon; 87.6% with SNB-75 CNS; 92.6% with SNB-19 CNS; 106% with U251 CNS; 73.3% in the experiment with PC-3 prostate. Further, the growth was 68.7% with SK-MEL-5 melanoma; 73% in the experiment with UACC-62 melanoma; 90.7% with LOX IMVI melanoma; 78.8% with SK-MEL-28 melanoma; 102% with SK-MEL-2 melanoma; 78.1% with EKVX NSCLC. In addition, the growth in the experiment with SN12C renal was 85.1%; with UO-31 renal, 91.2%; in the experiment on ACHN renal, 100%; in the experiment on CAKI-1 renal, 101%; with A498 renal, 87.5%; in the experiment with CCRF-CEM leukemia, 74.1%. Further, the growth in the experiment on MOLT-4 leukemia was 84%.
As to `COc1ccc(-c2nc(SCCC(C)C)nc(N/N=C(/C)c3ccc(C)cc3)c2C#N)cc1`, the growth with HCT-15 colon is 92.9%; with HT29 colon, 112%; with SNB-75 CNS, 84%; in the experiment on SNB-19 CNS it was 86.8%; in the experiment on U251 CNS it was 103%; in the experiment with PC-3 prostate, 85.8%. Besides, the growth was 94.3% in the experiment with SK-MEL-5 melanoma; 87.4% with UACC-62 melanoma; 91% in the experiment with LOX IMVI melanoma; 103% with SK-MEL-28 melanoma; 106% in the experiment with SK-MEL-2 melanoma; 90.8% in the experiment on EKVX NSCLC. For the same molecule, the growth was 75% in the experiment on SN12C renal; 66% in the experiment with UO-31 renal; 89.6% in the experiment with ACHN renal; 83.2% with CAKI-1 renal; 99.4% in the experiment with A498 renal; 94.4% in the experiment with CCRF-CEM leukemia. In addition, the growth in the experiment on MOLT-4 leukemia was 88.3%.
As for `CCCCCN1C=C/C(=C\C(=O)N(C)c2ccc(Br)cc2)c2ccccc21`, the growth in the experiment on HCT-15 colon is 102%; in the experiment on HT29 colon, 91.6%; with SNB-75 CNS it was 91.6%; in the experiment with SNB-19 CNS it was 99.6%; in the experiment with U251 CNS, 92.4%; with PC-3 prostate, 97.3%. The growth in the experiment on SK-MEL-5 melanoma was 97.9%; in the experiment on UACC-62 melanoma, 93.7%; in the experiment on LOX IMVI melanoma, 87.6%; in the experiment on SK-MEL-28 melanoma, 105%; with SK-MEL-2 melanoma, 109%; with EKVX NSCLC, 84.8%. The growth with SN12C renal is 97.6%; in the experiment with UO-31 renal, 77.6%; in the experiment with ACHN renal, 113%; in the experiment on CAKI-1 renal it was 86.7%; with CCRF-CEM leukemia it was 97.9%; in the experiment with MOLT-4 leukemia, 85%.
Take `CC1CCN(C(=O)OCc2nc3nc(Cl)nc(N4CCOCC4)c3[nH]2)CC1`: the growth with HCT-15 colon is -12.2% (active); in the experiment on HT29 colon, -66.8% (active); with SNB-75 CNS, 14.8%; in the experiment on SNB-19 CNS, 60.3%; in the experiment on U251 CNS, -89.2% (active); in the experiment on PC-3 prostate, -59.2% (active). The growth in the experiment on SK-MEL-5 melanoma was -27.3% (active); in the experiment on UACC-62 melanoma, -94.1% (active); with LOX IMVI melanoma it was -86.4% (active); in the experiment with SK-MEL-28 melanoma it was -86.4% (active); in the experiment on SK-MEL-2 melanoma it was -92% (active); in the experiment with EKVX NSCLC, 40.4%. Further, the growth is -61.4% (active) with SN12C renal; -100% (active) with UO-31 renal; -100% (active) in the experiment on ACHN renal; -73.8% (active) with CAKI-1 renal; 42.2% in the experiment on A498 renal; -7.16% (active) in the experiment on CCRF-CEM leukemia. For the same molecule, the growth in the experiment with MOLT-4 leukemia is 0.0264% (active).
